The source of these data is PubChem BioAssay AID463173 (ICCB-Longwood Screening Facility, Harvard Medical School, 2010).

The structures appear in SMILES notation. Screen size: about 52,000 compounds; about 4,300 (8.3%) were called active. This is one part of a sample in which actives are shown more often than they occur. Unmarked numbers belong to inactive results. No stated cut-off is given here; in the data, active means survival mostly below about 52% (no sharp cut-off); inactive means mostly above about 56%.

The assay concerns DeltatarO mutant. Nature of the assay: growth inhibition of S. aureus wild type versus tarO mutant, primary screen, teichoic acid synthesis inhibitors, RN4220, OD600 (AID 463173). The conditions noted are these: OD600, 18 h, hits give low values, screened at 18.75 µg/mL (by protocol).
`c1ccc(C2=NNC(c3nc4ccccc4[nH]3)C2)cc1` (stereo not drawn): the survival is 60%.

As for `CCCCN(CCCC)c1nc(-c2ccccc2)nc2ccccc12`, the survival is 30%.

In the case of `Cc1cc(C(=O)NCc2ccc(C(=O)O)o2)c(C)o1`, the survival is 58% (active).

As for `Cc1cc(C)c(NS(=O)(=O)c2ccc(-c3cnc(C4CC4)o3)cc2)c(C)c1`, the survival is 99%.

Consider `COc1ccccc1N1CCN(c2nc3ccc(C)cc3n3nnnc23)CC1`, for which the survival was 128%.

Turning to `Cc1ccc(-c2nc(Cn3c(=O)cc(-c4ccccc4)c4c(C)nn(C)c43)c(C)o2)cc1`, the survival was 108%.

Consider `COc1cccc2sc(NC(=O)CS(=O)(=O)c3ccc(C)cc3)nc12`, for which the survival is 101%.

For `COc1ccccc1NC(=O)c1ccc2c(Cl)c3c(nc2c1)CCCC3`, the survival is 15% (active).

Take `Cc1ccccc1Cn1c2ccccc2c2cnn(CC(=O)N3CCC(C)CC3)c(=O)c21`: the survival is 41%.

`CCCCCC(=O)N1c2ccccc2C(C)(c2ccccc2)CC1(C)C` (stereo not drawn): the survival is -2% (active).

On to `Cc1cccc(NC(=O)c2c(Br)sc3c2CCCC3)c1`, for which the survival is 3% (active).

Turning to `Cc1ccc(-n2c(SCC(=O)O)nc3sc4c(c3c2=O)CCCC4)cc1`, the survival is 90%.

For `COc1ccccc1C(=O)OCc1cc(=O)n2nc(C3CCCCC3)sc2n1`, the survival is 97%.

Regarding `COc1ccc(/C=C(/C#N)c2nc(-c3ccc(-c4ccccc4)cc3)cs2)cc1`, the survival was 73%.

On to `COc1ccc(C(CNC(=O)COc2ccc(Cl)c(C)c2)N2CCOCC2)cc1` (stereo not drawn), for which the survival is 63%.

Take `CCOc1ccc(NC(=O)c2cc(=O)c3ccc(C)c(C)c3o2)cc1`: the survival is 60%.

For the compound `CCOC(=O)c1oc2c(c1C)-c1nn(Cc3cccc(Cl)c3)cc1CC2`, the survival was 53%.

Turning to `COc1cc(/C=C/c2nc(C#N)c(N3CCCCC3)o2)cc(OC)c1OC`, the survival is 89%.

On to `CCOc1ccc(N2CC(c3nc4ccccc4n3CCC3CCCCC3)CC2=O)cc1` (stereo not drawn), for which the survival was 33% (active).

For the compound `Cc1ccc(OCC(=O)OC2=C(C(=O)c3ccccc3)N(C)S(=O)(=O)c3ccccc32)cc1`, the survival was 82%.

As to `CCOC(=O)c1ccccc1NC(=O)N(C)CCc1c(C)nn(CC)c1C`, the survival is 78%.

As to `O=S(=O)(c1ccccc1)c1nc(-c2ccccc2F)oc1N1CCOCC1`, the survival is 71%.

Regarding `O=C(Nc1cc(-c2ccccc2)sc1C(=O)O)c1cccc(F)c1`, the survival was 38% (active).

`Cc1ccc2ncc(C(=O)Nc3cccc(C(F)(F)F)c3)c(=O)n2c1`: the survival is 122%.

Take `Cc1ccc(Cc2nc3ccccc3nc2SCC(=O)NCc2ccccc2Cl)cc1`: the survival is 120%.

As to `CCOc1ccccc1NC(=O)c1c(NC(=O)Cc2ccccc2)sc2c1CCCC2`, the survival is 81%.

Consider `Cc1ccc(CSc2nc3ccncc3n2Cc2nc(-c3ccccc3C)oc2C)cc1`, for which the survival was -4% (active).

Take `CC(C)CCn1c(=O)c2sccc2n2c(CCCC(=O)NC(C)c3ccccc3)nnc12` (stereo not drawn): the survival was 88%.

Turning to `Cn1c(=O)oc2cc(S(=O)(=O)N3CCC(C(=O)N4CCN(c5ccccc5F)CC4)CC3)ccc21`, the survival is 80%.

In the case of `CCCn1c(C(=O)OC)cc2c1ccn2C`, the survival is 78%.

Turning to `O=C(O)CCc1ccc(-c2ccccc2)n1CC(=O)Nc1ccccc1C(F)(F)F`, the survival was 60%.

`COc1ccc(CNC(=O)c2ccc3c(c2)N(Cc2cc(C)ccc2C)C(=O)CS3)cc1`: the survival was 59%.

As to `Cc1ccc(-c2nc(NC(=O)CSc3ccc4ccccc4n3)ns2)cc1`, the survival is 77%.

For the compound `Cc1cc(=O)[nH]c(SCC(=O)N2CCN(c3ccccc3)CC2)n1`, the survival is 81%.

In the case of `COc1ccc(NS(=O)(=O)c2cnc(N)nc2)cc1Cl`, the survival was 67%.

In the case of `CCC(Oc1ccc(F)cc1)C(=O)Nc1nc2c(s1)CCCC2` (stereo not drawn), the survival was 83%.

For the compound `O=C(NCc1ccc2c(c1)OCO2)c1ccc2c(c1)N(Cc1ccccc1)C(=O)c1ccccc1S2=O` (stereo not drawn), the survival was 83%.

As for `Cc1c(C(=O)N2CCC(C)CC2)c(S(=O)(=O)NCc2ccccc2)c(C)n1C`, the survival was 66%.

With `COc1cc2c(cc1NC(=O)C(C)Oc1ccc(Cl)cc1Cl)oc1ccccc12` (stereo not drawn), the survival is 38% (active).

With `O=C(NCc1cccc(Cl)c1)c1c2c(nc3ccccc13)C(=O)N(C1CCCCC1)C2`, the survival is 144%.

With `CCOC(=O)c1ccc(N2CCN(c3cccc(Cl)c3)CC2)c(NC(=O)Nc2ccc(Cl)cc2)c1`, the survival is 92%.

Turning to `CCOc1ccc(CNC(=O)c2ccc(NC(=O)N3CCCCc4ccccc43)cc2)cc1OC`, the survival is 73%.

As for `CCOCCCN(Cc1ccco1)C(=O)c1cc2c(s1)-c1c(C)cccc1OC2`, the survival was -3% (active).

Take `COc1ccc(-c2nc(C)c(CCNC(=O)C(=O)Nc3ccccc3OC)s2)cc1`: the survival is 89%.

On to `CCc1ccc(NC(=O)CC2C(=O)N(c3ccccc3)C(=O)N2C(C)C)cc1` (stereo not drawn), for which the survival was -5% (active).

`Cc1ccc(C(=O)N/C(=C\c2cn(S(=O)(=O)N(C)C)c3ccccc23)C(=O)NCCCn2ccnc2)cc1`: the survival was 80%.

Take `COc1ccc(Cn2ccnc2SCC(=O)Nc2nc3ccccc3s2)cc1`: the survival was 84%.

As for `O=C(CN1Cc2ccccc2C1=O)Nc1cc(F)ccc1F`, the survival was 81%.

As for `Cc1ccc(OCc2ccc(-c3nc(C#N)c(NCc4cccnc4)o3)o2)cc1`, the survival is 51%.

Take `CCN(CC)CCNC(=O)c1cn(CC)c2ccc(S(=O)(=O)N(C)C3CCCCC3)cc2c1=O`: the survival is 107%.

Regarding `COc1ccc(C)c2sc(N(Cc3cccnc3)C(C)=O)nc12`, the survival was 80%.

Turning to `CC1CCN(S(=O)(=O)c2ccc3c(c2)oc(=O)n3CC(=O)NCc2ccc(F)cc2)CC1`, the survival was 111%.

For `CCCCCCSc1nnc2c(n1)OC(C)Nc1ccc(Br)cc1-2` (stereo not drawn), the survival is 75%.
